Whole data set: some 81,000 sequences, median “one-hybrid fitness for binding NBS DNA” near -0.1, cut for the highest 2% near 0.36. Shown is part of a subset that was picked to be rich in the highest values.
B1: Caulobacter ParB omega fusion; a variant is named by its letters at X, in order, B8GW30 (parent)
chain: MESVVVGEPGMSEGRRGLGRGLSALLGEVDAAPAQAPGEQLGGSREAPIEILQRNPDQPRRTFREEDLEDLSNSIREKGVLQPILVRPSPDTAGEYQIVAGERAWRAAQRAGLKTVPIMVRELDDLAVLEIGIIENVQRADLNVLEEALSYKVLMEKFERTQENIAQTIGKSXSHVANXMRLLXLPDEVQSYLVSGELTAXHARAIAAAADPVALAKQIIEGGLSVRETEALARKAPNLSAGKSKGGRPPRVKDTDTQALESDLSSVLGLDVSIDHRGSTGTLTITYATLEQLDDLCNRLTRGI

Variants of: B1
Experiment: one-hybrid fitness for binding NBS DNA (the Noc-binding site; scaled: cognate 1, non-cognate 0); higher = stronger binding
Details: with NBS DNA site
Procedure, shortened: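 Fitness here means the log change in variant-to-wild-type read ratio between plasmids sequenced before and after selection. That scale was set so cognate equals 1 and non-cognate equals 0. The selection was a bacterial one-hybrid screen of Caulobacter ParB libraries, four specificity codons randomised, in E. coli USO carrying a HIS3 reporter with the site 19 bp from the promoter, grown 48 hours at 37°C on M9-minus-histidine with 0.1 mM IPTG and 5 mM 3-AT.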

Variant | one-hybrid fitness for binding NBS DNA
YMSF | ≤ 0.2
HSWC | ≤ 0.2
ATGK | ≤ 0.2
YNLW | ≤ 0.2
DVCT | ≤ 0.2
DEDT | ≤ 0.2
PSQV | ≤ 0.2
DYHC | ≤ 0.2
RKWK | ≤ 0.2
AQNL | ≤ 0.2
RRHN | 0.331
RRHK | 0.267
RRHP | ≤ 0.2
RRHD | ≤ 0.2
RRHH | 0.525
RRHS | 0.681
VSMF | ≤ 0.2
PDIW | ≤ 0.2
QHCA | ≤ 0.2
QIWA | ≤ 0.2
QRTA | 0.6
QRMA | 0.549
QRCA | 0.609
QSWA | ≤ 0.2

Variant | one-hybrid fitness for binding NBS DNA
QSTA | 0.219
QSMA | ≤ 0.2
QRWA | 0.432
QITA | ≤ 0.2
QACA | ≤ 0.2
QCMA | 0.303
FHAS | ≤ 0.2
ENIG | ≤ 0.2
LRKN | ≤ 0.2
PCWT | ≤ 0.2
QSSA | ≤ 0.2
DRRA | ≤ 0.2
QRSA | 0.566
QRLA | 0.547
QPSA | ≤ 0.2
QRPA | 0.207
QWRA | ≤ 0.2
QCIA | 0.25
QRIA | 0.436
QSLA | ≤ 0.2
QCLA | 0.304
QRRA | 0.674
TTVS | ≤ 0.2
YHRS | ≤ 0.2

Variant | one-hybrid fitness for binding NBS DNA
YKRY | ≤ 0.2
IDDD | ≤ 0.2
SRTS | ≤ 0.2
TNTI | ≤ 0.2
CWVC | ≤ 0.2
RTKL | ≤ 0.2
CLGT | ≤ 0.2
QREA | 0.288
QRYA | 0.588
QPYA | ≤ 0.2
RATL | ≤ 0.2
AQRI | ≤ 0.2
VVMC | ≤ 0.2
QRRK | 0.747
QSHK | ≤ 0.2
QRPK | ≤ 0.2
QRWK | 0.239
QCHK | ≤ 0.2
QCSK | ≤ 0.2
QRHK | 0.432
QRCK | 0.388
QSCK | ≤ 0.2
QSSK | ≤ 0.2
QRSK | 0.396

Variant | one-hybrid fitness for binding NBS DNA
QCCK | ≤ 0.2
YTTG | ≤ 0.2
PILC | ≤ 0.2
GPWT | ≤ 0.2
TTST | ≤ 0.2
PSAI | ≤ 0.2
LWNA | ≤ 0.2
HNMG | 0.257
QCAK | ≤ 0.2
QSGK | ≤ 0.2
QRFK | 0.295
QREK | ≤ 0.2
QRGK | 0.445
QRDK | ≤ 0.2
QRYK | 0.381
QCGK | ≤ 0.2
QCNK | ≤ 0.2
QRNK | 0.488
QRIK | 0.213
QRAK | 0.373
TYVS | ≤ 0.2
MKIS | ≤ 0.2
KICD | ≤ 0.2
FCSG | ≤ 0.2

Variant | one-hybrid fitness for binding NBS DNA
FRQA | ≤ 0.2
QRQK | 0.365
QSQK | ≤ 0.2
QCQK | ≤ 0.2
QNYT | ≤ 0.2
QPYT | ≤ 0.2
GPRT | 0.369
QCYT | 0.503
QPRT | ≤ 0.2
QCRT | 0.857
QNRT | 0.292
QSRT | 0.723
GCRT | ≤ 0.2
QSYT | 0.347
GPYT | ≤ 0.2
VDRR | ≤ 0.2
QPAL | ≤ 0.2
PSKA | ≤ 0.2
SGLS | ≤ 0.2
RPAY | ≤ 0.2
SNWT | ≤ 0.2
PAIL | ≤ 0.2
HYHS | ≤ 0.2
FRPV | ≤ 0.2

Variant | one-hybrid fitness for binding NBS DNA
PPFR | ≤ 0.2
QLLT | 0.33
QALT | 0.352
QHLT | 0.337
QIPT | ≤ 0.2
QLRT | 0.668
QART | 0.716
QIYT | 0.335
QLYT | 0.355
QHRT | 0.681
QIRT | 0.608
QHYT | 0.359
QAYT | 0.322
ALLT | ≤ 0.2
QWRW | ≤ 0.2
HELN | ≤ 0.2
VNET | ≤ 0.2
TDND | ≤ 0.2
QYNF | ≤ 0.2
HKPS | ≤ 0.2
SLTE | ≤ 0.2
AVAW | ≤ 0.2
DTKR | 0.321
NTKR | 0.255

Variant | one-hybrid fitness for binding NBS DNA
QTVR | 0.558
QTKR | 1.15
VQPA | ≤ 0.2
YAHE | ≤ 0.2
QHRP | 0.201
QHYS | 0.324
QHRH | 0.494
QHRS | 0.627
QHYH | ≤ 0.2
QHRD | 0.234
SNPD | ≤ 0.2
YDCG | ≤ 0.2
IGGI | ≤ 0.2
EAAG | ≤ 0.2
QLSP | ≤ 0.2
QLAR | 0.478
QLFR | 0.329
QLSR | 0.464
QLRD | ≤ 0.2
QLER | 0.266
QLIR | 0.294
QLSN | ≤ 0.2
QLRR | 0.943
QLPR | 0.232

Variant | one-hybrid fitness for binding NBS DNA
QLYR | 0.425
QLAP | ≤ 0.2
CSWC | ≤ 0.2
YYPG | ≤ 0.2
WYCF | ≤ 0.2
HGNS | ≤ 0.2
FIMG | ≤ 0.2
PPDN | ≤ 0.2
GYQT | ≤ 0.2
DTTS | ≤ 0.2
TWKT | ≤ 0.2
SACG | ≤ 0.2
QLLP | ≤ 0.2
QLCP | ≤ 0.2
QLLS | ≤ 0.2
QLQD | ≤ 0.2
QLQH | ≤ 0.2
QLHP | ≤ 0.2
QLHH | ≤ 0.2
QLCR | 0.468
QLHR | 0.519
QLLR | 0.415
QLQR | 0.483
QLCD | ≤ 0.2

Variant | one-hybrid fitness for binding NBS DNA
LLRD | ≤ 0.2
RCWE | ≤ 0.2
ILMW | ≤ 0.2
QNKK | ≤ 0.2
WACV | ≤ 0.2
ARFF | ≤ 0.2
YTQC | ≤ 0.2
KEGR | ≤ 0.2
VEDR | ≤ 0.2
QLGD | ≤ 0.2
QLGR | 0.496
QLGN | ≤ 0.2
NTCV | ≤ 0.2
LCVN | ≤ 0.2
QTHT | 0.648
QCHT | 0.551
QLHT | 0.393
QIHK | ≤ 0.2
QTHG | 0.234
QIHT | 0.425
QPHT | ≤ 0.2
QTHC | 0.248
QLHG | ≤ 0.2
QIHN | ≤ 0.2

Variant | one-hybrid fitness for binding NBS DNA
QFHT | ≤ 0.2
NTKL | ≤ 0.2
YMTV | ≤ 0.2
HSGS | ≤ 0.2
THQS | ≤ 0.2
HCNT | ≤ 0.2
MGAT | ≤ 0.2
QAHT | 0.414
QHHT | 0.419
QAHC | ≤ 0.2
QAHF | ≤ 0.2
QNHT | ≤ 0.2
QHHK | ≤ 0.2
QWHT | ≤ 0.2
QSHT | 0.429
QHHY | ≤ 0.2
PYTI | ≤ 0.2
TEKH | ≤ 0.2
AHRE | ≤ 0.2
QKDR | 0.425
QKNC | 0.201
QKNF | ≤ 0.2
QKNR | 0.747
QKDF | ≤ 0.2

Variant | one-hybrid fitness for binding NBS DNA
SPCS | ≤ 0.2
VPAP | ≤ 0.2
YAMK | ≤ 0.2
GQTK | ≤ 0.2
INGE | ≤ 0.2
QVRS | 0.482
QVRD | ≤ 0.2
QVNN | ≤ 0.2
QVYS | 0.202
QVDR | ≤ 0.2
QVQN | ≤ 0.2
QVDS | ≤ 0.2
QVNS | 0.377
QVQR | 0.368
QVNR | 0.465
QVQS | ≤ 0.2
QVND | ≤ 0.2
SVQD | ≤ 0.2
CSRY | ≤ 0.2
EQAR | ≤ 0.2
RYPY | ≤ 0.2
WMPP | ≤ 0.2
AHEF | ≤ 0.2
GQCW | ≤ 0.2

Variant | one-hybrid fitness for binding NBS DNA
EIHG | ≤ 0.2
GPST | ≤ 0.2
VMSA | ≤ 0.2
LYRR | ≤ 0.2
GDTA | ≤ 0.2
QVAH | ≤ 0.2
QVYR | 0.306
QVSD | ≤ 0.2
QVFR | 0.302
QVSN | ≤ 0.2
QVAR | 0.384
QVRR | 0.77
QVGD | ≤ 0.2
QVGP | ≤ 0.2
QVLR | 0.305
QVSR | 0.38
QVGR | 0.426
GHLS | ≤ 0.2
CPPV | ≤ 0.2
SSGL | ≤ 0.2
QAQG | ≤ 0.2
VSSH | ≤ 0.2
ELVL | ≤ 0.2
DGRA | ≤ 0.2

Variant | one-hybrid fitness for binding NBS DNA
PHAM | ≤ 0.2
TTRG | ≤ 0.2
QVHR | 0.436
QVKR | 0.786
QVHN | ≤ 0.2
QVVR | 0.285
QVHD | ≤ 0.2
QVKG | ≤ 0.2
SFPV | ≤ 0.2
PNKV | ≤ 0.2
CGYT | ≤ 0.2
FDPN | ≤ 0.2
SLHW | ≤ 0.2
LRDR | ≤ 0.2
LRYR | ≤ 0.2
LRKR | 0.452
LRRR | 0.483
LCKR | 0.207
LRVR | 0.207

From a collection of fitness landscapes (doi:10.1016/j.celrep.2020.107928)
